Where “and” joins values, the source holds several entries; their conditions need not be identical. Equal values may be shown once. Inconclusive results are not listed. More than one record can exist for a structure, and the calls need not agree. Calls of active or inactive are those of the source. How the source made its calls, unless noted: active means hit-call score of the fitted dose curve at least 0.9, where 1 is the maximum; inactive means score below 0.9.
Key:
[1] = target: Myc proto-oncogene protein (Homo sapiens) (UniProt P01106); assay: ATG_Myc_CIS: Attagene CIS-FACTORIAL HepG2 Assay for human Myelocytomatosis (Myc) Proto-Oncogene Transcription Factor (AID 2282990); settings: HepG2, Attagene cis-reporter transcription factor activity; actives raise or lower the signal
Summary of the method: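 HepG2, transient MRTU transfection (cis promoters, endogenous TFs); 24 h dosing; TriZol RNA → oligo(dT) RT → PCR → 6-FAM primer extension → HpaI cut → CE. Bidirectional fit vs DMSO.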

[2] = ATG_NF_kB_CIS: Attagene CIS-FACTORIAL HepG2 Assay for human Nuclear Factor Kappa B (NF-kB) (AID 2282991); settings: HepG2 Attagene cis-factorial NF-kB reporter mRNA; actives raise or lower the signal
Summary of the method: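 Fluorescence of labelled RT-PCR products separated by capillary electrophoresis gives reporter mRNA levels from transfected HepG2 cells exposed 24 h; values are fitted in both directions relative to DMSO.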

[3] = ATG_NRF2_ARE_CIS: Attagene CIS-FACTORIAL HepG2 Assay for human Nuclear Factor Erythroid 2 Related Factor 2 (NFR2) response to Antioxidant Response Elements (ARE) (AID 2282992); settings: HepG2 Attagene ARE/NRF2 reporter, transcription factor activity; actives raise or lower the signal
Summary of the method: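 Endogenous transcription factor activity in human liver HepG2 cells is tracked via a cis-element-driven reporter within a multiplexed set. mRNA induction is read by RT-PCR and capillary electrophoresis after 24 h, with DMSO as baseline.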

[4] = ATG_Oct_MLP_CIS: Attagene CIS-FACTORIAL HepG2 Assay for human Octamer-Binding Transcription Factor (Oct) (AID 2282993); settings: HepG2 Attagene cis-factorial Oct reporter, mRNA; actives raise or lower the signal
Summary of the method: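 Read-out: reporter mRNA via RT-PCR plus capillary electrophoresis of 6-FAM-labelled fragments. Transiently transfected HepG2, 24 h exposure, endogenous TF activity on cis elements. Gain or loss of signal fitted relative to DMSO.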

[5] = target: Cellular tumor antigen p53 (Homo sapiens) (UniProt P04637); assay: ATG_p53_CIS: Attagene CIS-FACTORIAL HepG2 Assay for human p53 Transcription Factor (AID 2282994); settings: HepG2 p53 cis-element reporter, Attagene mRNA; actives raise or lower the signal
Summary of the method: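 Steps: transfect HepG2 with multiplexed cis reporter constructs; dose chemicals 24 h; extract RNA, reverse-transcribe, PCR-amplify reporter sequences; FAM-label, HpaI-digest, resolve fragments by CE. Activity fitted both directions relative to DMSO.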

[6] = BSK_3C_TissueFactor: BioMAP Diversity Plus: 3C Assay for Tissue Factor Biomarker Activity (AID 2282997); settings: BioMAP 3C HUVEC, tissue factor biomarker readout; actives raise or lower the signal
Summary of the method: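 HUVEC, 3C system, 24 h post-dose; Tissue Factor by ELISA; bidirectional fit vs DMSO baseline.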

[7] = BSK_3C_uPAR: BioMAP Diversity Plus: 3C Assay for Urokinase-type plasminogen activator receptor (uPAR) Biomarker Activity (AID 2282998); settings: BioMAP 3C HUVEC, uPAR biomarker ELISA; actives raise or lower the signal
Summary of the method: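 HUVEC primary cells; 24 h post-dose; uPAR by ELISA; gain or loss of signal fitted bidirectionally vs DMSO baseline.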

[8] = BSK_3C_VCAM1: BioMAP Diversity Plus: 3C Assay for Vascular cell adhesion molecule 1 (VCAM1) Biomarker Activity (AID 2282999); settings: BioMAP 3C HUVEC, VCAM1 ELISA, cytokine-stimulated; actives raise or lower the signal
Summary of the method: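 Activity fitted in both directions relative to DMSO, with ELISA measurement of the surface marker on primary HUVEC (3C) at 24 h post-treatment; parallel SRB staining (0.1% SRB, TCA-fixed, 560 nm) flagged overt cytotoxicity.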

[9] = BSK_4H_Eotaxin3: BioMAP Diversity Plus: 4H Assay for Eotaxin 3 Biomarker Activity (AID 2283000); settings: primary human endothelial cells (HUVEC); actives raise or lower the signal
Summary of the method: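 Readout is Eotaxin-3 (CCL26) level by ELISA in primary human umbilical vein endothelial cells harvested 24 h after chemical exposure; activity fitted in both directions against DMSO control.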

[10] = target: human Peroxisome Proliferator-activated Receptor delta (PPARd), PPARD (gene 5467) (UniProt Q03181); assay: ATG_PPARd_TRANS: Attagene TRANS-FACTORIAL HepG2 Assay for human Peroxisome Proliferator-activated Receptor delta (PPARd) (AID 2283002; active means hit-call score of the fitted dose curve at least 0.9, where 1 is the maximum)
Summary of the method: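 Transient HepG2 transfection (multiple GAL4-UAS RTUs, chimeric receptor-Gal4); 24 h dosing; total RNA → oligo(dT) RT → PCR → 6-FAM primer extension → HpaI cut → CE. Positive direction vs DMSO.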

[11] = read-out: Intercellular Adhesion Molecule 1 (ICAM1), ICAM1 (gene 3383); assay: BSK_3C_ICAM1: BioMAP Diversity Plus: 3C Assay for Intercellular Adhesion Molecule 1 (ICAM1) Biomarker Activity (AID 2283003); settings: primary human endothelial cells (HUVEC); actives raise or lower the signal
Summary of the method: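 ELISA read-out of ICAM-1; HUVEC (primary human), 3C system, 24 h post-dosing; bidirectional fit vs DMSO baseline.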

[12] = target: human Retinoic Acid Receptor beta (RARb), RARB (gene 5915) (UniProt P10826); assay: ATG_RARb_TRANS: Attagene TRANS-FACTORIAL HepG2 Assay for human Retinoic Acid Receptor beta (AID 2283004; active means hit-call score of the fitted dose curve at least 0.9, where 1 is the maximum)
Summary of the method: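 Readout is reporter mRNA induction: RNA reverse-transcribed, PCR-amplified, FAM-labelled, HpaI-cut and resolved by capillary electrophoresis. Transiently transfected HepG2 cells carrying exogenous NR–Gal4 chimeras were dosed for 24 h; activity fitted upward relative to DMSO.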

[13] = BSK_3C_Proliferation: Cell Proliferation Assessment in the BioMAP Diversity Plus: 3C Assay (AID 2283006); settings: primary human endothelial cells (HUVEC);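 on AC50: potency may reflect either rise or fall in cell number versus DMSO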
Summary of the method: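 HUVEC, sub-confluent; 48 h chemical exposure; 10% TCA fix, 0.1% SRB stain, A560 total protein. Gain or loss of signal fitted both directions vs DMSO control.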

[14] = target: Peroxisome proliferator-activated receptor gamma (Homo sapiens) (UniProt P37231); assay: ATG_PPARg_TRANS: Attagene TRANS-FACTORIAL HepG2 Assay for human Peroxisome Proliferator-activated Receptor-gamma (PPARg) (AID 2283007; active means hit-call score of the fitted dose curve at least 0.9, where 1 is the maximum)
Summary of the method: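 Twenty-four hours after chemical dosing of transiently transfected HepG2 cells, isolated RNA was converted to cDNA, reporter sequences amplified and 6-FAM-labelled, then HpaI-digested and analysed by capillary electrophoresis. Signal increase against DMSO was fitted.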

[15] = target: Nuclear receptor subfamily 1 group I member 2 (Homo sapiens) (UniProt O75469); assay: ATG_PXR_TRANS: Attagene TRANS-FACTORIAL HepG2 Assay for human Pregnane X Receptor (PXR) (AID 2283008; active means hit-call score of the fitted dose curve at least 0.9, where 1 is the maximum)
Summary of the method: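 HepG2 transfected (FuGene 6) with GAL4-UAS reporter units + PXR-Gal4 chimera; dosed 24 h. Total RNA → oligo(dT) RT → PCR → 6-FAM primer extension → HpaI cut → CE. Gain-of-signal vs DMSO.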

[16] = target: human RAR-related Orphan Receptor beta (RORb), RORB (gene 6096) (UniProt Q92753); assay: ATG_RORb_TRANS: Attagene TRANS-FACTORIAL HepG2 Assay for human RAR-related Orphan Receptor beta (RORb) (AID 2283010; active means hit-call score of the fitted dose curve at least 0.9, where 1 is the maximum)
Summary of the method: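 HepG2, transient MRTU transfection (GAL4-UAS reporters, exogenous NR-Gal4 chimeras); 24 h compound exposure; total RNA → RT-PCR → 6-FAM primer extension → HpaI digest → CE fluorescence. Positive direction vs DMSO baseline.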

[17] = target: human RAR-related Orphan Receptor gamma (RORg), RORC (gene 6097) (UniProt P51449); assay: ATG_RORg_TRANS: Attagene TRANS-FACTORIAL HepG2 Assay for human RAR-related Orphan Receptor gamma (RORg) (AID 2283011; active means hit-call score of the fitted dose curve at least 0.9, where 1 is the maximum)
Summary of the method: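 Transient MRTU transfection of HepG2 (TRANS format, exogenous NR-Gal4 chimera). 24 h dosing. Total RNA → oligo(dT) RT → PCR → 6-FAM labelling → HpaI cut → CE. Gain vs DMSO.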

[18] = target: human Peroxisome Proliferator-activated Receptor alpha (PPARa), PPARA (gene 5465) (UniProt Q07869); assay: ATG_PPARa_TRANS: Attagene TRANS-FACTORIAL HepG2 Assay for human Peroxisome Proliferator-activated Receptor alpha (PPARa) (AID 2283001; active means hit-call score of the fitted dose curve at least 0.9, where 1 is the maximum)
Summary of the method: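 Transfected HepG2 cells treated with test chemical for 24 h. RNA isolated, reverse-transcribed with oligo(dT), PCR-amplified, FAM-labelled and HpaI-digested. Fragments sized by capillary electrophoresis; gain-of-signal fit relative to DMSO.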

[19] = target: Retinoic acid receptor alpha (Homo sapiens) (UniProt P10276); assay: ATG_RARa_TRANS: Attagene TRANS-FACTORIAL HepG2 Assay for human Retinoic Acid Receptor alpha (RARa) (AID 2283005; active means hit-call score of the fitted dose curve at least 0.9, where 1 is the maximum)
Summary of the method: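 Reporter transcripts, measured by RT-PCR with fluorescent labeling and capillary electrophoresis after 24 h dosing, reflect activity of an exogenous human RARa–GAL4 fusion in transiently transfected HepG2. Fitted for increase relative to DMSO.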

[20] = target: human Retinoic Acid Receptor gamma (RARg), RARG (gene 5916) (UniProt P13631); assay: ATG_RARg_TRANS: Attagene TRANS-FACTORIAL HepG2 Assay for human Retinoic Acid Receptor gamma (RARg) (AID 2283009; active means hit-call score of the fitted dose curve at least 0.9, where 1 is the maximum;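 on AC50: AC50 is for reporter induction above DMSO meaning RARg activation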)
Summary of the method: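 Readout: reporter transcript levels via RT-PCR, 6-FAM primer-extension labelling, HpaI digestion and capillary electrophoresis. Cells: HepG2 carrying transfected RARg-GAL4 chimera plus UAS reporter set. Dosing 24 h; DMSO negative control.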

Measured: AC50

Chain of Myc proto-oncogene protein (Homo sapiens) (P01106 whole entry, looked up): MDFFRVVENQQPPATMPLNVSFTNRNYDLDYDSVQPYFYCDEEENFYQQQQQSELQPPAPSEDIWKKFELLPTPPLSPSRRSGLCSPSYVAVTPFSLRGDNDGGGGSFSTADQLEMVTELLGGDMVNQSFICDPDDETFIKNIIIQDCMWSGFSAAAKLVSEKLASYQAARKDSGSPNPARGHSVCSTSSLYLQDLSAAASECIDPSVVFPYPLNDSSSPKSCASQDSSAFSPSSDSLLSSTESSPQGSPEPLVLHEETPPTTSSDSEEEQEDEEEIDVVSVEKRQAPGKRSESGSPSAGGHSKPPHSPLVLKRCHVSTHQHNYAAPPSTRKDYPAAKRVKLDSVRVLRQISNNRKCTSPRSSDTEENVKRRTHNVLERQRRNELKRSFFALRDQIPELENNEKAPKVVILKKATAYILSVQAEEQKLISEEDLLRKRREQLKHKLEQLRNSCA
Chain of human Peroxisome Proliferator-activated Receptor alpha (PPARa), PPARA (gene 5465) (Q07869 whole entry, looked up, the tested form may be a part): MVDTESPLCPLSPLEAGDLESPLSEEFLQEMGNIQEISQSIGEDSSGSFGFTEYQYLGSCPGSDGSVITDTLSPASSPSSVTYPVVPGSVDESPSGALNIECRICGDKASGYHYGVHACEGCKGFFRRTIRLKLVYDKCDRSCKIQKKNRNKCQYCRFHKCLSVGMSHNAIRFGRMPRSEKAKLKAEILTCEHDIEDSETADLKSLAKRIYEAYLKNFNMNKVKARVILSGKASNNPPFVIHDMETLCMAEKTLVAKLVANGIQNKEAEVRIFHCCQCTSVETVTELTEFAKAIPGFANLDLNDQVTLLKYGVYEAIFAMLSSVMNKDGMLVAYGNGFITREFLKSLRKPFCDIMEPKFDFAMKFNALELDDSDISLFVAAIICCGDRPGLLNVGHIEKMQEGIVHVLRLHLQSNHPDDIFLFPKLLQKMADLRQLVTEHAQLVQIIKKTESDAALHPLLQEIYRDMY
Chain of Retinoic acid receptor alpha (Homo sapiens) (P10276 whole entry, looked up, the tested form may be a part): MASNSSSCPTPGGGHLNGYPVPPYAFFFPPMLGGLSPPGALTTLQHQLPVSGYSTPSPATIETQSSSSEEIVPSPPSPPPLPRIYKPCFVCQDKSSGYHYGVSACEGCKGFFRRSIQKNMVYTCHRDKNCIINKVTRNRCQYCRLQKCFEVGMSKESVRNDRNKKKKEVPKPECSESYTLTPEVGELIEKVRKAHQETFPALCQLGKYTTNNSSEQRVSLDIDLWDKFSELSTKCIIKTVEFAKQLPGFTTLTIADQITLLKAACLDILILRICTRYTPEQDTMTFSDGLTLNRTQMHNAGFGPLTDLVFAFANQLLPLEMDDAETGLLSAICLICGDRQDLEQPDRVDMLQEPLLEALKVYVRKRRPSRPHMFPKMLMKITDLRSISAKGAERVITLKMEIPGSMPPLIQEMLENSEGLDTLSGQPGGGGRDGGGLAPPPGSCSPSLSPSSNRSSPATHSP
Chain of human RAR-related Orphan Receptor beta (RORb), RORB (gene 6096) (Q92753 whole entry, looked up, the tested form may be a part): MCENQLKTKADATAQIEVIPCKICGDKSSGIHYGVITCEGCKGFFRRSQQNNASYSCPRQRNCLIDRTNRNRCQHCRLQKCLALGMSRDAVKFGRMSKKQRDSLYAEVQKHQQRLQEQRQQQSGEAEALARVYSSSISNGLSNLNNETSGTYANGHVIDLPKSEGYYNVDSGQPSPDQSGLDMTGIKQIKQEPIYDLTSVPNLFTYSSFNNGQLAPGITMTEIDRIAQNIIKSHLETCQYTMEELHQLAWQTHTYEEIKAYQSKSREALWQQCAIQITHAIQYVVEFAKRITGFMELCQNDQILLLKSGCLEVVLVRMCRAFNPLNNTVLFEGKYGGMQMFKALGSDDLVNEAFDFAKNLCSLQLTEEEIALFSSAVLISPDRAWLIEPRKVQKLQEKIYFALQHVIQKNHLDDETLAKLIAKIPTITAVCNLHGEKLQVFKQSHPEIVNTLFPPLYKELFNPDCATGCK
Chain of Nuclear receptor subfamily 1 group I member 2 (Homo sapiens) (O75469 whole entry, looked up, the tested form may be a part): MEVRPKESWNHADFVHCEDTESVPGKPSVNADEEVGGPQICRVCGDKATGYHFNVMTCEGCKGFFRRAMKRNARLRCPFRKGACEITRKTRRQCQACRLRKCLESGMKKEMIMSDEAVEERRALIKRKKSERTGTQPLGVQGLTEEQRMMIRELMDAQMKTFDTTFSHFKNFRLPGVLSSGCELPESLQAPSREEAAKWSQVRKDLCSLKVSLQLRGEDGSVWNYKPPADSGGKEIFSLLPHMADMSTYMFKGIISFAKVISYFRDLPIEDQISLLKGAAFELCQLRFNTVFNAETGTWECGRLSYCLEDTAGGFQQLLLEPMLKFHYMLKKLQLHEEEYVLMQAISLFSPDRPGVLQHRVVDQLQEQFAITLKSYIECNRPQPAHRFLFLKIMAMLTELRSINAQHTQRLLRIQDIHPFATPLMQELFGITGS
Chain of human Retinoic Acid Receptor gamma (RARg), RARG (gene 5916) (P13631 whole entry, looked up, the tested form may be a part): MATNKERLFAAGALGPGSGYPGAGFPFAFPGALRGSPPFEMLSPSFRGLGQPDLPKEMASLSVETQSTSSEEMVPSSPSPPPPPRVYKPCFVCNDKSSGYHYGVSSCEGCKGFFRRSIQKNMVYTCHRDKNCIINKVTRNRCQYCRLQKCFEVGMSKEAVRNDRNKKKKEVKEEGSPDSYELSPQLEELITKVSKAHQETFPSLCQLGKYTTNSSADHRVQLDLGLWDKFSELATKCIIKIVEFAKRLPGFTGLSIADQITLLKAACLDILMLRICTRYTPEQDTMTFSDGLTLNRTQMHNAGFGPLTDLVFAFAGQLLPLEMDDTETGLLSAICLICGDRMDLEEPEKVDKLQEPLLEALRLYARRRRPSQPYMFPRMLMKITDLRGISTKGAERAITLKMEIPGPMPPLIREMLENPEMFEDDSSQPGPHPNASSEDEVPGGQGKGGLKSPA
Chain of Cellular tumor antigen p53 (Homo sapiens) (P04637 whole entry, looked up, the tested form may be a part): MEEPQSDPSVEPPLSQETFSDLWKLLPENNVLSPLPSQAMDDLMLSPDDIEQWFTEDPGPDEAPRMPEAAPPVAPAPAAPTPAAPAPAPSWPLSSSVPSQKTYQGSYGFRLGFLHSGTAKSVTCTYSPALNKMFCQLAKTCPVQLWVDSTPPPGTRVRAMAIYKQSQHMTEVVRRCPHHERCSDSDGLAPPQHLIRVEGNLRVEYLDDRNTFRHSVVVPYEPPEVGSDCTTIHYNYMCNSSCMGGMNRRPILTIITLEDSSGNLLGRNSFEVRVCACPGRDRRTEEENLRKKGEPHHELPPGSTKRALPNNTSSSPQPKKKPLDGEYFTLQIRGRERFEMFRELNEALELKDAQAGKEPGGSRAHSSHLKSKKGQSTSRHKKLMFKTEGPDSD
Chain of Peroxisome proliferator-activated receptor gamma (Homo sapiens) (P37231 whole entry, looked up): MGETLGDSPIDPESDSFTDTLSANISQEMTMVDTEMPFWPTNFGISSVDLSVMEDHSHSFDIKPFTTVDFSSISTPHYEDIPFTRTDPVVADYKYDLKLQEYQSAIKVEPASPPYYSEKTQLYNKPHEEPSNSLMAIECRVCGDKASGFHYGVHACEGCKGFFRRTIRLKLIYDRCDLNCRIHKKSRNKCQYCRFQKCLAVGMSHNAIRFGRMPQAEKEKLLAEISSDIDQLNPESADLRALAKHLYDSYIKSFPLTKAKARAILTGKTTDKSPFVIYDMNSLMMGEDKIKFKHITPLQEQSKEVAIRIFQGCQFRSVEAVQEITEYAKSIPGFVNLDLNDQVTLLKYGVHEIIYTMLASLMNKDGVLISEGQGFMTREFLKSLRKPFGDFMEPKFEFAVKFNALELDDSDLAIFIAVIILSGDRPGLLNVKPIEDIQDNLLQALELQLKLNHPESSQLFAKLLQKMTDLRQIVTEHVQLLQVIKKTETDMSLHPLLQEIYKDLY
Chain of human Retinoic Acid Receptor beta (RARb), RARB (gene 5915) (P10826 whole entry, looked up, the tested form may be a part): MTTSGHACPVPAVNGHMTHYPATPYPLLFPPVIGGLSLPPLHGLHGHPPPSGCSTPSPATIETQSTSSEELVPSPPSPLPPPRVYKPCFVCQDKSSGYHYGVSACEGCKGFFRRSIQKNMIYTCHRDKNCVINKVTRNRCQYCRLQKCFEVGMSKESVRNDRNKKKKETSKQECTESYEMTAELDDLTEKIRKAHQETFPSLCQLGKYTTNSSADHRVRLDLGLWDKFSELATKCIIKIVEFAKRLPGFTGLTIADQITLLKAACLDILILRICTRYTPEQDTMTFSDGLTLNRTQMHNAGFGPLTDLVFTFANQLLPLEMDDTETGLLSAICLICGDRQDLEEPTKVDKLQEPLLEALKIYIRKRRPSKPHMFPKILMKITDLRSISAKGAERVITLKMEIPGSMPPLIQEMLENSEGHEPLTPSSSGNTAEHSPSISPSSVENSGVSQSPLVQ
Chain of human RAR-related Orphan Receptor gamma (RORg), RORC (gene 6097) (P51449 whole entry, looked up, the tested form may be a part): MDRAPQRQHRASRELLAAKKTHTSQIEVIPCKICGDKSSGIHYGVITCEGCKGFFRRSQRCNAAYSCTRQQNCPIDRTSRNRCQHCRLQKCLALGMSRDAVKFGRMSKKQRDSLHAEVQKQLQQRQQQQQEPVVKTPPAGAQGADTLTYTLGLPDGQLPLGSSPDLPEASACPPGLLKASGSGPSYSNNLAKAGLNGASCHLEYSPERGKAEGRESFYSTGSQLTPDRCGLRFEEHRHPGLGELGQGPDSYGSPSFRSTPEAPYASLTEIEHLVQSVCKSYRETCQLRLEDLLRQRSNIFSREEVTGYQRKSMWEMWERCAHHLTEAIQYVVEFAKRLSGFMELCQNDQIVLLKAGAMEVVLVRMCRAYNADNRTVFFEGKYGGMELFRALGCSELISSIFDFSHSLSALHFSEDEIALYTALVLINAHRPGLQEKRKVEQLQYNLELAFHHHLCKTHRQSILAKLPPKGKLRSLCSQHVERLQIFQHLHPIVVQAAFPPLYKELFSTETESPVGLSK

C[C@]12CC[C@@H]3c4ccc(O)cc4C[C@@H](CCCCCCCCCS(=O)CCCC(F)(F)C(F)(F)F)[C@H]3[C@@H]1CC[C@@H]2O (some centres not stated)
active: [13] 2.05 µM | [15] 494 nM [middle of 4 runs]
not listed: [18] | [19] | [20]
inactive: all other assays above

CC(C)CCCCCCc1ccc(O)cc1
inactive: [1] | [2] | [3] | [4] | [5] | [18] | [10] | [12] | [19] | [14] | [20] | [16]
active: [1] 15.4 µM | [2] 11.1 µM | [3] 8.96 µM and 11.1 µM and 9.16 µM | [4] 17.4 µM and 17.1 µM | [5] 20.1 µM and 20.3 µM | [6] 9.54 µM | [7] 9.68 µM | [8] 7.98 µM | [9] 10.6 µM | [11] 11.2 µM | [13] 4.54 µM | [14] 11.1 µM | [20] 14.2 µM

O=C(c1ccccc1)C1CCCCC1
inactive: [1] | [2] | [3] | [5] | [6] | [7] | [8] | [9] | [10] | [11] | [12] | [13] | [14] | [15] | [20]
active: [14] 61.5 µM | [15] 29.1 µM and 8.99 µM and 19.7 µM

O=C(O)C1(C(=O)Nc2ccc(Cl)cc2Cl)CC1
active: [3] 30.4 µM | [13] 32 µM | [14] 35.1 µM
not listed: [4] | [12] | [16] | [19]
inactive: all other assays above

CCCCC(CC)CN1C(=O)C2C3C=CC(C3)C2C1=O (configuration not stated)
inactive: [1] | [2] | [5] | [6] | [8] | [9] | [10] | [11]
active: [3] 16.7 µM | [4] 17.4 µM | [7] 32.2 µM | [13] 31.2 µM | [14] 50 µM | [15] 14.6 µM

CC(C)(c1ccc(O)cc1)c1ccc(O)cc1
inactive: [1] | [2] | [3] | [5] | [6] | [7] | [8] | [9] | [18] | [10] | [11] | [12] | [19] | [13] | [14] | [15] | [20] | [16]
active: [1] 2.29 µM | [2] 56.9 µM | [5] 86.2 µM and 100 µM and 133 µM | [13] 27.4 µM | [14] 14.2 µM and 18.3 µM and 25.8 µM

— PubChem BioAssay (EPA / NIEHS)
